# High-throughput results from PubChem BioAssay.
# Hits are enriched below; roughly 2.8% of the tested compounds scored in any of these assays.
# GLP-1R agonist: activates the human GLP-1 receptor | HEK293 GLP-1R CRE-luciferase, luminescence, 4-6 h; cells express a hypersensitive GLP-1R form | Potency, µM (highest dose often 45.6 µM), inactives show top-dose activation, most hits filed as activators | 380,000 compounds, 0.007% hits | AID 624172; further: % of control where 0% means no effect
# Target sequence (P43220 whole entry, looked up): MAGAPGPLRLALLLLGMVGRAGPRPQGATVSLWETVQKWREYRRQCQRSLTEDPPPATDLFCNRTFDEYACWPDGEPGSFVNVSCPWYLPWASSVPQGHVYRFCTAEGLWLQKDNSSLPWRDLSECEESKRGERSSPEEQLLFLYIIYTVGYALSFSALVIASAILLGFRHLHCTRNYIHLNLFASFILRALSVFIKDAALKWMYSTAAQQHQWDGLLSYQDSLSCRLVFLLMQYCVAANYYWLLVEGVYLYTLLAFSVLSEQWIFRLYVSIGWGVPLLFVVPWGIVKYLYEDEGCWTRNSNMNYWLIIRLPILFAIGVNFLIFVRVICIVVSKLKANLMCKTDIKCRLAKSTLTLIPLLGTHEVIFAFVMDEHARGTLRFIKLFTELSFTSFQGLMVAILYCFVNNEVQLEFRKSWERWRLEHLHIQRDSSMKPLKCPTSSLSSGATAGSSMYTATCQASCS
# GLP1R inv ag: GLP-1 receptor (human) inverse agonism; AID 624417; HEK293 GLP-1R CRE-luciferase, luminescence, 24 h; GLP-1R form is constitutively active; Potency, µM (highest dose often 38.3 µM), for inactives: at the top dose activity change, negative = inhibition, hits mostly inhibitors; P43220; 410,000 compounds, 1.6% hits; further: on the % scale 0 is the no-effect control and ±100 the full control effect; nearly all actives have a fitted effect of over 55% in size
#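 Stable HEK293 clone (constitutively active GLP-1R + cAMP-response luciferase); 200 cells/uL plated, 12 h pre-culture, compound 24 hr, 37 deg C/5% CO2; detection reagent 12 min RT; luminescence.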
# BRCA1 expr up: activators of BRCA1 expression; MCF7-BRCA1-FFLuc reporter, luminescence, 48 h; response scale: scaled: vehicle 0%, 10 µM genistein 100%; Potency, µM (highest dose often 46.1 µM), for the others: at the top dose activation, most hits filed as activators; 380,000 compounds, 1.1% hits; further: nearly all actives have a fitted effect of over 80% in size
#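 Reporter cells (MCF7, BRCA1 promoter-firefly luciferase) received library compounds across a concentration series for 48 h. End-point luminescence was measured and concentration-effect curves derived after normalization.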
# GLP1R cytotox: cytotoxic in the GLP-1 receptor inverse agonist counter-screen; 410,000 compounds, 0.13% hits; HEK293 cAMP-luciferase reporter cells, luminescence, 24 h; AID 624418; Potency, µM (titrated, usually from 38.3 µM), inactives show top-dose activity change, negative = inhibition, actives largely listed as inhibitors;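 further: loss of luciferase light is scored as toxicity; on the % scale 0 is the no-effect control and ±100 the full control effect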
#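 1536-well qHTS counterscreen of the MLSMR; 200 cells/uL, 12 h pre-incubation, 23 nL cpd, 24 h at 37 deg C 5% CO2, luciferase detection reagent, 12 min RT, luminescence. Inhibition = undesired.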
# Mito fusion yeast: blocks mitochondrial division or promotes mitochondrial fusion. S. cerevisiae fusion-defective mutant growth rescue, CellTiterGlo 48 h. Potency, µM (series often up to 46.1 µM), for the others: at the highest dose growth rescue (activation), hits mostly activators. 320,000 compounds, 0.23% hits; further: % of control where 0% means no effect; nearly all actives have a fitted effect of over 45% in size
#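 Luminescent cell viability in 1536-well qHTS format served as the measure of rescued growth in ts fusion-mutant S. cerevisiae cultured on non-fermentable YPEG for 48 hours at 37C.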
# Numbers without * were called inactive; ? = inconclusive; · = not tested or not shown. The call rests on the fitted dose curve; in most records, active means well fitted curve in the direction sought with a large enough effect; inconclusive means small, poorly fitted or top-dose-only effect, or another doubt; inactive means no such curve, though single readings can be large; an effect the other way counts as inactive or inconclusive. Potency means the concentration at half of the fitted maximal effect.
SMILES,GLP-1R agonist,GLP1R inv ag,BRCA1 expr up,GLP1R cytotox,Mito fusion yeast
Fc1ccc(OCc2nnc(-c3ccccc3Br)o2)c(Cl)c1,27%,?,?,5%,0%
CC(=O)Nc1ccc(NC(=O)c2ccccc2Br)cc1,10%,30%,12%,1%,·
C/C(=N\Nc1cc(N2CCOCC2)ncn1)c1cccc([N+](=O)[O-])c1,2%,20%,-5%,18%,-5%
CC(C)(C)OC(=O)N/N=C\C=C\c1ccc2c(c1)OCO2,-2%,0%,7.9µM*,-1%,2%
CC(C)c1ccccc1NC(=S)NCCCn1ccnc1,0%,7%,2%,7%,1.6µM*
Cc1ccc(-c2nc(-c3cccnc3)no2)c(C)c1,5%,33%,6.3µM*,24%,6%
CC1=NN(/C(=N\c2nnc(C)s2)Nc2ccc(C)cc2)[C@H](c2ccc(C)cc2)S1,-2%,10µM*,-4%,-13%,22%
CN(Cc1ccccc1N1CCCC1)C(=O)c1cc2cc(Cl)ccc2o1,7%,?,-36%,2%,19%
COc1ccc(-c2csc(N(C)C(=O)c3ccco3)n2)cc1,2%,31%,7.1µM*,1%,1%
Cc1ccc(NS(=O)(=O)c2ccc(NC(=O)C(C)Sc3ccc(Cl)cc3)cc2)c(C)c1 (centres undefined),2%,10µM*,-43%,12%,-21%
CCN=c1scc(-c2ccccc2)n1/N=C/c1ccccn1,4%,3.2µM*,-26%,79%,11%
Nc1ccc(CCc2nc3ccccc3o2)cc1,-12%,0%,2.8µM*,-1%,8%
O=C(COc1ccc(/C=N/NS(=O)(=O)c2ccccc2)cc1)Nc1cccc(Cl)c1,0%,10µM*,-3%,-16%,0%
S=c1[nH]nc(C23CC4CC(CC(C4)C2)C3)n1Cc1ccco1,-8%,7.9µM*,-26%,-29%,4%
CCOc1cccc(CNCc2ccc(C(=O)O)cc2)c1,2%,4%,0%,-6%,10%
O=C1CCC[C@@H]2[C@H](Cc3ccccc3)[C@@H](O)C[C@@H]3CCN1[C@@H]32,-2%,6%,0%,-12%,·
CNC(=S)N/N=C/c1c2ccccc2c(Cl)c2ccccc12,0%,7.9µM*,-27%,3.5µM*,-10%
Cc1ccc(-c2cc(N)n(Cc3ccc(Cl)cc3)n2)cc1,0%,11µM*,-39%,-16%,1%
CCCC(=O)Nc1ccc2oc(-c3cncc(Br)c3)nc2c1,0%,10%,3.2µM*,7%,9%
COc1cccc(NC(=O)CSc2nnc3scc(-c4ccc(Cl)cc4)n23)c1,·,5%,·,2%,·
C/C(=N\NC(=S)NC1CCCCC1)c1ccc(Cl)c(Cl)c1,-5%,14%,7%,7%,2%
CC1(C)CC2CC(C)(CN2S(=O)(=O)c2ccc(C(=O)Nc3ccc(Cl)c(S(=O)(=O)N4CCOCC4)c3)cc2)C1 (centres undefined),-17%,3.5µM*,-68%,-12%,0%
CC(=O)CCC1CC(c2ccc(Cl)cc2)=NO1 (centres undefined),1%,-9%,?,-1%,-7%
CCC1=NN(C(=O)c2ccc(Cl)cc2)C(O)(c2ccc(C)cc2)C1 (centres undefined),8%,2.8µM*,-13%,?,-8%
OC(COc1ccc(Cl)cc1)CN1CCN(c2ccccn2)CC1 (centres undefined),-4%,?,1%,10%,·
CCOc1ccc2nc(N3CCCC(C(=O)NCCCOC)C3)sc2c1 (centres undefined),·,-7%,·,0%,·
CNc1cccc(-c2cccc(C(=O)N3CCOCC3)c2)n1,-7%,-12%,60%,-7%,·
O=C(COC(=O)c1cccc2ccccc12)NCCCc1ccccc1,6%,-6%,6%,1%,20%
C=C1CCN([C@@H](Cc2ccccc2)C(=O)NCc2ccc(Cl)c(Cl)c2)S(=O)(=O)c2ccccc21,3%,11µM*,-34%,8%,·
CC1(C)CC(C(CCN(Cc2ccccc2)C(=O)c2ccco2)c2ccc(F)cc2)CCO1 (centres undefined),-29%,7.9µM*,-101%,?,19%
